Source: PubChem BioAssay AID1159580 (chemical genetic matrix, 2015)
Hit rate of the full screen: of about 5,500 compounds, about 2,000 (36%) were called active. Another 18% or so got no clear call; they are omitted. The list shows a part of the results. Unmarked numbers belong to inactive results. Rule as the data show it: active = normalized growth mostly below about 0.91 (no sharp cut-off); inconclusive = no clear call, values can overlap the other calls; inactive = mostly above about 0.92.

Assay: chemical genetic growth profiling, strain panel (AID 1159580);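 also: tested at 20 µM; growth read once vehicle control cultures reached saturation at 30 °C; 1 = growth at the plate median or of vehicle wells; lower values mean less growth of the strain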
Settings: S. cerevisiae deletion strains, growth OD

SMILES: CC1=NN(c2ccccc2)C(=O)C1
- normalized growth (locus YAL021C, strain ccr4, active compounds read low): 0.982
- normalized growth (locus YAL026C, strain drs2, active compounds read low): 0.959
- normalized growth (locus YAL030W, strain snc1, active compounds read low): 0.998
- normalized growth (locus YBL061C, strain skt5, active compounds read low): 0.987
- normalized growth (locus YBR009C, strain hhf1, active compounds read low): 0.936
- normalized growth (locus YBR021W, strain FUR4, active compounds read low): 0.993
- normalized growth (locus YBR023C, strain chs3, active compounds read low): 0.983
- normalized growth (locus YBR171W, strain sec66, active compounds read low): 0.994
- normalized growth (locus YBR229C, strain ROT2, active compounds read low): 0.978
- normalized growth (locus YBR231C, strain swc5, active compounds read low): 0.979
- normalized growth (locus YBR279W, strain paf1, active compounds read low): 0.979
- normalized growth (locus YCL011C, strain gbp2, active compounds read low): 0.98
- normalized growth (locus YCL016C, strain dcc1, active compounds read low): 0.965
- normalized growth (locus YCL029C, strain bik1, active compounds read low): 0.982
- normalized growth (locus YCL061C, strain MRC1, active compounds read low): 0.985
- normalized growth (locus YCL069W, strain vba3, active compounds read low): 0.986
- normalized growth (locus YCR088W, strain abp1, active compounds read low): 0.993
- normalized growth (locus YDL005C, strain med2, active compounds read low): 0.975
- normalized growth (locus YDL035C, strain GPR1, active compounds read low): 0.955
- normalized growth (locus YDL040C, strain nat1, active compounds read low): 0.978
- normalized growth (locus YDL074C, strain BRE1, active compounds read low): 0.912
- normalized growth (locus YDL101C, strain DUN1, active compounds read low): 0.957
- normalized growth (locus YDL134C, strain PPH21, active compounds read low): 0.971
- normalized growth (locus YDL185W, strain tfp1, active compounds read low): 0.976
- normalized growth (locus YDL192W, strain arf1, active compounds read low): 0.918
- normalized growth (locus YDR001C, strain nth1, active compounds read low): 0.994
- normalized growth (locus YDR069C, strain doa4, active compounds read low): 0.969
- normalized growth (locus YDR101C, strain arx1, active compounds read low): 1.01
- normalized growth (locus YDR137W, strain rgp1, active compounds read low): 0.899
- normalized growth (locus YDR159W, strain sac3, active compounds read low): 0.957
- normalized growth (locus YDR162C, strain NBP2, active compounds read low): 0.925
- normalized growth (locus YDR195W, strain ref2): 1
- normalized growth (locus YDR297W, strain sur2, active compounds read low): 0.983
- normalized growth (locus YDR318W, strain mcm21, active compounds read low): 0.904 (active)
- normalized growth (locus YDR334W, strain swr1, active compounds read low): 0.992
- normalized growth (locus YDR335W, strain msn5, active compounds read low): 0.99
- normalized growth (locus YDR388W, active compounds read low): 0.958
- normalized growth (locus YDR392W, strain spt3, active compounds read low): 0.609 (active)
- normalized growth (locus YDR502C, strain sam2, active compounds read low): 0.934
- normalized growth (locus YEL003W, strain gim4, active compounds read low): 0.97
- normalized growth (locus YEL037C, strain rad23, active compounds read low): 0.994
- normalized growth (locus YEL061C, strain CIN8 (second series), active compounds read low): 0.988
- normalized growth (locus YEL061C, strain CIN8, active compounds read low): 0.992
- normalized growth (locus YER015W, strain faa2, active compounds read low): 0.987
- normalized growth (locus YER016W, strain bim1, active compounds read low): 0.99
- normalized growth (locus YER110C, active compounds read low): 0.98
- normalized growth (locus YER111C, strain swi4, active compounds read low): 0.989
- normalized growth (locus YER155C, strain BEM2 (second series), active compounds read low): 0.917
- normalized growth (locus YER155C, strain BEM2, active compounds read low): 0.991
- normalized growth (locus YER167W, strain BCK2, active compounds read low): 0.952
- normalized growth (locus YFR010W, strain ubp6, active compounds read low): 0.983
- normalized growth (locus YGL078C, strain dbp3, active compounds read low): 0.98
- normalized growth (locus YGL086W, strain mad1, active compounds read low): 0.955
- normalized growth (locus YGL167C, strain pmr1, active compounds read low): 0.982
- normalized growth (locus YGL173C, strain kem1, active compounds read low): 0.974
- normalized growth (locus YGL227W, strain vid30, active compounds read low): 0.995
- normalized growth (locus YGL240W, strain doc1, active compounds read low): 0.952
- normalized growth (locus YGL248W, strain PDE1, active compounds read low): 0.963
- normalized growth (locus YGL253W, strain hxk2, active compounds read low): 0.976
- normalized growth (locus YGR135W, strain pre9, active compounds read low): 0.914
- normalized growth (locus YGR252W, strain gcn5, active compounds read low): 0.867
- normalized growth (locus YHR013C, strain ard1, active compounds read low): 0.881
- normalized growth (locus YHR027C, strain rpn1, active compounds read low): 0.985
- normalized growth (locus YHR030C, strain SLT2, active compounds read low): 0.987
- normalized growth (locus YHR079C, strain IRE1 (second series), active compounds read low): 0.981
- normalized growth (locus YHR094C, strain hxt1, active compounds read low): 0.982
- normalized growth (locus YHR129C, strain ARP1, active compounds read low): 0.972
- normalized growth (locus YHR142W, strain chs7, active compounds read low): 0.972
- normalized growth (locus YHR200W, strain rpn10, active compounds read low): 0.975
- normalized growth (locus YIL066C, strain RNR3, active compounds read low): 0.929
- normalized growth (locus YIL073C, strain SPO22, active compounds read low): 0.898
- normalized growth (locus YIL125W, strain kgd1, active compounds read low): 0.93 (active)
- normalized growth (locus YIR030C, strain dcg1, active compounds read low): 0.978
- normalized growth (locus YJL092W, strain hpr5, active compounds read low): 0.985
- normalized growth (locus YJL095W, strain BCK1 (second series), active compounds read low): 0.983
- normalized growth (locus YJL095W, strain BCK1, active compounds read low): 0.935
- normalized growth (locus YJL115W, strain asf1, active compounds read low): 0.983
- normalized growth (locus YJL129C, strain trk1, active compounds read low): 0.985
- normalized growth (locus YJL134W, strain LCB3, active compounds read low): 0.981
- normalized growth (locus YJL154C, strain vps35, active compounds read low): 0.997
- normalized growth (locus YJL164C, strain tpk1, active compounds read low): 0.973
- normalized growth (locus YJL166W, strain qcr8, active compounds read low): 0.949
- normalized growth (locus YJL168C, strain set2, active compounds read low): 0.993
- normalized growth (locus YJL187C, strain SWE1 (second series), active compounds read low): 0.986
- normalized growth (locus YJL187C, strain SWE1, active compounds read low): 0.983
- normalized growth (locus YJR043C, strain POL32, active compounds read low): 0.998
